# D2 ag-1: HTS Assay for Allosteric Agonists of the Human D2 Dopamine Receptor: Primary Screen for Agonists | D(2) dopamine receptor (Homo sapiens), P14416 | HEK293 T-REx D2 cells, calcium flux agonist mode | activation, % at 2 µM | actives 0.53% (n = 340,000) | AID 485358, 2010;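 active = activation over 3 SD above normal in the single-dose calcium agonist read, cut at about 30% in these data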; note: 0% is about no effect
#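 HEK293 Trex D2 cells, tetracycline-induced, o/n 30 C 5% CO2; no-wash Ca dye, RT 30–90 min; 10-cycle baseline, 23 nl cpd added, kinetic Ca read 180 s; agonist hits = positive Ca response.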
# D2 PAM-1: HTS Assay for Positive Allosteric Modulators of the Human D2 Dopamine Receptor: Primary Screen for Potentiators; D(2) dopamine receptor (Homo sapiens), P14416; HEK293 T-REx D2, calcium flux, EC20 dopamine potentiation; potentiation, % at 10 µM; actives 0.34% (n = 340,000);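 active = potentiation over 3 SD above the plate norm, cut at about 30% in these data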; note: 0% is about no effect
#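 Potentiation of an EC20 dopamine calcium response measured kinetically over 180 s, after a preceding 180 s compound-only read flagging agonists. Cells: inducible Hek293 Trex D2 line, 4000/well, cultured overnight at 30 C before dye loading.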
# D2 antagonist: HTS Assay for Allosteric Antagonists of the Human D2 Dopamine Receptor: Primary Screen for Antagonists. D(2) dopamine receptor (Homo sapiens), P14416. HEK293 TREx D2 cells, calcium flux, dopamine EC80. inhibition, % at 10 µM. actives 2% (n = 340,000). AID 485344, 2010; in the data active = inhibition above about 30%; inactive = below that, where a call was filed; note: 0% is about no effect
#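 In this primary screen, negative modulation is detected by tracking calcium flux after an EC80 dopamine challenge in inducible HEK293 T-REx D2 cells preexposed to test compound for 180 s.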
# D2 ag-2: Beta-Arrestin HTS for Positive Allosteric Modulators of the Human D2 Dopamine Receptor: Agonists | D(2) dopamine receptor (Homo sapiens), P14416 | DiscoveRx PathHunter D2 beta-arrestin, luminescence, 90 min; 100% = 57 uM dopamine signal | activation, % (concentration not given with the values) | actives 0.084% (n = 360,000) | AID 624465, 2012; in the data active = activation above about 40%; inconclusive = between about 15% and that limit
#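 DiscoveRx PathHunter D2 beta-arrestin cells (2,100/well) attached overnight, then compound-stimulated 90 min at 37 C in HBSS/10 mM HEPES/0.1% Tween-20 buffer; beta-galactosidase complementation read by luminescence after 1 h at ambient temperature. Dopamine 57 uM final (EC100) as control.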
# D2 PAM-2: Beta-Arrestin HTS for Positive Allosteric Modulators of the Human D2 Dopamine Receptor: Potentiators; D(2) dopamine receptor (Homo sapiens), P14416; DiscoveRx D2 beta-arrestin cells, luminescence, 90 min; 100% = 57 uM dopamine signal; potentiation, % (no concentration beside the values); actives 0.23% (n = 360,000); in the data active = potentiation above about 50%; inconclusive = mostly about 30% to 49%
#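 PathHunter beta-arrestin assay in DiscoveRx D2 cells. Compounds were added with an EC20 of dopamine (50 nM final) for 90 min at 37 deg C. Luminescence was read 1 h after detection reagent, with 57 uM dopamine as the EC100 control.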
# D3 arrestin ag: qHTS of D3 Dopamine Receptor Agonist: D3 Dopamine Receptor B-arrestin Agonist Confirmatory Assay; shares compounds with D2 ag-1; actives 4% (n = 2,300); DiscoveRx D3 beta-arrestin cells, luminescence, 90 min; Potency, µM (titrated, usually from 76.9 µM), for inactives: top-dose activation, hits mostly activators;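 note: potency is the fitted concentration of half-maximal effect; 100% = dopamine control response; nearly all actives have a fitted effect of over 70% in size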
# Target sequence (P35462 whole entry, looked up): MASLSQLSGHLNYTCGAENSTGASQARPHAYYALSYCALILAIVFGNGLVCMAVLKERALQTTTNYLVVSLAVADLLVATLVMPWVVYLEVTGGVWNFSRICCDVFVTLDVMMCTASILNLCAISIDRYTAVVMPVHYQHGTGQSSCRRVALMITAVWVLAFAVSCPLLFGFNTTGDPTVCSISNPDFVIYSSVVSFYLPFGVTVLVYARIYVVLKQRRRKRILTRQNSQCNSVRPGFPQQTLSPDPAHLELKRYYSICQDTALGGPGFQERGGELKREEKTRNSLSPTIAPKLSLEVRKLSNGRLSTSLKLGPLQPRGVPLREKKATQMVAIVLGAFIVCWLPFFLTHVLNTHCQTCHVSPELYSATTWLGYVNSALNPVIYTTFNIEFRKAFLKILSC
# D2 ag-3: qHTS of D3 Dopamine Receptor Agonist: D2 Dopamine Receptor B-arrestin Agonist Counterscreen; actives 5.9% (n = 2,300); DiscoveRx PathHunter D2 beta-arrestin, luminescence, 90 min; response scale: percent relative to full dopamine signal; shares compounds with D2 ag-1; AID 720507, 2013; Potency, µM (top dose mostly 76.9 µM), for inactives: at the highest dose activation, actives largely listed as activators; note: potency is the fitted concentration of half-maximal effect; % of control where 0% means no effect; nearly all actives have a fitted effect of over 70% in size
# Active calls of the source: *; ? = inconclusive; nt = not tested or not shown; ! = not active in a repeat. An excerpt weighted towards active compounds, which were near 2.4% of everything screened. Unless noted, calls come from the whole dose curve; as a rule, active = well fitted activation curve with a large enough effect; inconclusive = small, poorly fitted or top-dose-only effect; inactive = flat fitted curve, though single readings scatter.
SMILES,D2 ag-1,D2 PAM-1,D2 antagonist,D2 ag-2,D2 PAM-2,D3 arrestin ag,D2 ag-3
CC(C)N1CCN(Cc2ccsc2)CC1CCO (stereo not given),44*,-22,44*,-4,-7,-10%,-2%
Cc1cccc(CCNC(=O)C2CCCN(c3ncnc4c3nc3n4CCCCC3)C2)c1 (stereo not given),0,0,6,-1,-5,nt,nt
O=C(Cc1cccs1)Nc1ccc(S(=O)(=O)N2CCCCC2)cc1,-1,16,-14,-2,24,nt,nt
CN(C)S(=O)(=O)c1cc(NC(=O)CN2CCN(c3ccc(O)cc3)CC2)ccc1Cl,13,-18,1,11,-16,nt,nt
Cc1cnc(C(=O)Nc2ccc(S(=O)(=O)NCC(C)C)cc2)cn1,15,-8,36*,-2,-9,7%,-3%
O=c1[nH]c(S)nc2sc3c(c12)CCCC3,-1,6,-4,-7,1,nt,nt
O=C(COC(=O)C1CCN(S(=O)(=O)c2cccs2)CC1)Nc1ccccc1Br,1,1,-28,12,-5,nt,nt
O=C(O)c1nc(-c2ccccc2)n(-c2ccccc2)n1,0,-11,-16,-4,-30,nt,nt
CCN(CC)CCN(C(=O)c1ccc2c(c1)CCCC2)c1nc2ccc(F)cc2s1,-1,-16,17,2,-18,nt,nt
COc1ccc(C)cc1NC(=O)CN1CCN(c2ccccn2)CC1,53*,-18,-3,11,0,13%,21%
CCc1ccccc1NC(=O)Nc1cc(C(=O)NCc2cccc(F)c2)ccc1N1CCCC1,2,-2,nt,nt,nt,nt,nt
COCCn1c(SCC(=O)NCc2ccc3c(c2)OCO3)nnc1-c1c[nH]c2ccccc12,64*,-13,-9,-3,-1,3%,-2%
COC(=O)COc1ccc2oc(-c3ccc(OC)cc3)cc(=O)c2c1,0,-10,nt,nt,nt,nt,nt
Cc1c(C(=O)OCC(=O)N2C(C)CCCC2C)oc2ccccc12 (stereo not given),30,-1,-12,-1,-9,-9%,13%
Cc1ccc(C)c(CSc2nnc3[nH]c(=O)cc(C)n23)c1,0,15,nt,nt,nt,nt,nt
COc1cc(-c2nc(-c3ccc(C)nc3OC)no2)cc(OC)c1OC,1,-8,2,nt,nt,nt,nt
Cc1cc(NC(=O)CN2CCN(c3ccccn3)CC2)ccc1Br,37*,-19,17,7,-2,16µM*,17%
Cc1ccc(Cl)cc1NC(=O)C(C)n1nnc2sc3c(c2c1=O)CCCC3 (stereo not given),-1,-16,nt,nt,nt,nt,nt
Nc1c(Cl)cc(-c2[nH]c3cc(C(=O)NCCO)ccc3c(=O)c2O)cc1Cl,0,3,9,3,3,25%,2%
O=C(CN1C(=O)NC2(CCCC2)C1=O)Nc1nc(-c2ccc(F)cc2)cs1,1,3,13,-2,1,-7%,3%
COc1ccc(CNC(=O)[C@]2(C)CCC[C@@]3(C)C4CC[C@@]5(C)C[C@]4(CCC32)CC5=O)cc1 (stereo not given in full),-1,-6,10,-2,-5,-7%,2%
CC(C)CN1C(=O)c2ccc(C(=O)NCc3ccccn3)cc2C1=O,1,0,4,-2,-6,nt,nt
COc1ccc2cc3cc(C(=O)NCCN4CCc5ccccc5C4)sc3nc2c1,72*,-28,19,3,-13,-8%,?
COc1ccc(-c2noc(CCC(=O)Nc3cccnc3)n2)cc1,-1,6,0,0,-3,nt,nt
Cc1ccc2c(c1)-c1onc(C(=O)N(C)c3cccc(C(F)(F)F)c3)c1CO2,0,5,nt,nt,nt,nt,nt
SMILES,D2 ag-1,D2 PAM-1,D2 antagonist,D2 ag-2,D2 PAM-2,D3 arrestin ag,D2 ag-3
C/C(Cn1cnc([N+](=O)[O-])n1)=N\NC(=O)c1ccccc1O,0,3,0,7,-9,nt,nt
CSCCC(NC(=O)COc1ccccc1)C(=O)N1CC(C)OC(C)C1 (stereo not given),0,-4,-14,-2,-1,-6%,-2%
CCN(CCCC(=O)c1ccc(F)cc1)CCc1ccccc1,83*,-22,102*,13,-24,?,17%
CCC(C)C(=O)N1CCc2cc(-c3csc(N)n3)ccc21 (stereo not given),15,-2,-1,11,-1,4%,6%
COC(=O)CCN(C(=O)C12CC3CC(CC(C3)C1)C2)c1ccccn1,69*,-19,33*,?,?,-4%,?
COc1ccc(/C=N/Nc2nnc(-c3ccccc3)c(=O)[nH]2)cc1,60*,-21,-21,2,-7,6%,2%
CC(C(O)c1ccc(O)cc1)N1CCC(Cc2ccccc2)CC1 (stereo not given),33*!,-26,77*,-3,-34,-19%,3%
O=C(COc1coc(CN2CCN(c3ccccc3F)CC2)cc1=O)NC1CCCCC1,1,-8,19,15,2,12%,16%
CSCCC(NC(=O)c1ccccc1Cl)C(=O)Nc1ccncc1 (stereo not given),1,15,-1,-3,-8,1%,?
O=C(CCNS(=O)(=O)c1ccccc1C(F)(F)F)N1CCCCCCC1,0,-3,3,-2,-2,1%,-2%
Cc1ccc(Nc2nc(N)nc(CN3CCN(c4ccccc4F)CC3)n2)cc1,75*,-24,78*,?,18,-1%,?
COC(=O)c1cc2c(ccn2-c2ccc(F)cc2)n1Cc1ccc(C#N)cc1,6,1,-5,-3,-5,nt,nt
O=C(CN1CCN(c2ccccn2)CC1)Nc1ccc(OC(F)(F)F)cc1,16,-11,-24,9,1,nt,nt

# Screens from PubChem.
